Several values for one entry are separate records, joined by “and”; a condition that tells them apart may be missing. Equal entries are not always repeated. Some structures have more than one record in an assay (separate samples or runs), and their calls can disagree. Activity calls are given as the source filed them. A call without a number means that no potency is given here. Unless noted, calls come from the whole dose curve; as a rule, active = well fitted curve in the direction sought with a large enough effect in the repeat runs; inconclusive = weak or mixed curves; inactive = no such curve, though single readings can be large; an effect the other way counts as inactive or inconclusive.
What was measured:
[1] = qHTS assay to identify small molecule antagonists of the thyroid receptor (TR) signaling pathway (AID 743065); note: nearly all actives have a fitted effect of over 55% in size; note: potency is the fitted concentration of half-maximal effect
In short: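 Antagonism measured as loss of luciferase signal in GH3 cells stably carrying a TRE-luciferase reporter, co-treated with compound and T3 (1 nM final) for 23.5 h at 37 C. Viability was read in the same well by CellTiter-Fluor.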

[2] = test system: thyroid hormone receptor (rat, GH3 cells); test: qHTS assay to identify small molecule agonists of the thyroid receptor (TR) signaling pathway (AID 743066; calls by dose curve; note: potency is the fitted concentration of half-maximal effect)
[3] = qHTS assay to identify small molecule antagonists of the estrogen receptor alpha (ER-alpha) signaling pathway - cell viability counter screen (AID 743074; calls by dose curve;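 note: HEK293 cells carrying ER-alpha-UAS-bla reporter stimulated with 17beta-estradiol; nearly all actives have a fitted effect of over 45% in size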; note: potency is the fitted concentration of half-maximal effect)
[4] = qHTS assay to identify small molecule antagonists of the estrogen receptor alpha (ER-alpha) signaling pathway using the BG1 cell line - cell viability counter screen (AID 743081);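 note: compound given together with 17beta-estradiol as the ER stimulus; nearly all actives have a fitted effect of over 45% in size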; note: potency is the fitted concentration of half-maximal effect
[5] = target: Aromatase (Homo sapiens) (UniProt P11511); test: qHTS assay to identify aromatase inhibitors (AID 743083); note: nearly all actives have a fitted effect of over 55% in size; note: potency is the fitted concentration of half-maximal effect
Chain of Aromatase (Homo sapiens) (P11511 whole entry, looked up): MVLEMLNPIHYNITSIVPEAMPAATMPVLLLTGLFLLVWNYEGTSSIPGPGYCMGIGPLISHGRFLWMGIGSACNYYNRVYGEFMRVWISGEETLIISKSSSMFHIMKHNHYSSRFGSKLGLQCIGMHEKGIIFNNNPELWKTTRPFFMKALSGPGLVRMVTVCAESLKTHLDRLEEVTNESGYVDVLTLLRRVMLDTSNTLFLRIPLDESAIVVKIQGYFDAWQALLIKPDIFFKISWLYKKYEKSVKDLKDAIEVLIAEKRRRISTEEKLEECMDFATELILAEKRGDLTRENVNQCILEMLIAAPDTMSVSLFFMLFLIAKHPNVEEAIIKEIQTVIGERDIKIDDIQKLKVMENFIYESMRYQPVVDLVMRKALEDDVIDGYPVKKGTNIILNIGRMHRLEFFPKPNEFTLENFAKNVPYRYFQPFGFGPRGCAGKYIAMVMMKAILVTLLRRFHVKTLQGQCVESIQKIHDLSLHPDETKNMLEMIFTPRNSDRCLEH

[6] = qHTS assay to identify small molecule antagonists of the estrogen receptor alpha (ER-alpha) signaling pathway using the BG1 cell line (AID 743080; calls by dose curve;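 note: BG1 cells stimulated with 17beta-estradiol alongside compound; nearly all actives have a fitted effect of over 25% in size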; note: potency is the fitted concentration of half-maximal effect); settings: BG1Luc4E2 ERE-luciferase antagonist mode, luminescence; activity change, negative = inhibition: at 70.3 µM (top of the series)
In short: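 Seeding, 24 h rest, compound transfer from DMSO, 17beta-estradiol addition, 21.5 h incubation, CellTiter-Fluor (30 min, 37 C), then ONE-Glo (30 min, room temperature): this sequence was run on BG1-Luc-4E2 reporter cells.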

[7] = target: Estrogen receptor (Homo sapiens) (UniProt P03372); test: qHTS assay to identify small molecule agonists of the estrogen receptor alpha (ER-alpha) signaling pathway (AID 743075; calls by dose curve; note: potency is the fitted concentration of half-maximal effect)
Chain of Estrogen receptor (Homo sapiens) (P03372 whole entry, looked up): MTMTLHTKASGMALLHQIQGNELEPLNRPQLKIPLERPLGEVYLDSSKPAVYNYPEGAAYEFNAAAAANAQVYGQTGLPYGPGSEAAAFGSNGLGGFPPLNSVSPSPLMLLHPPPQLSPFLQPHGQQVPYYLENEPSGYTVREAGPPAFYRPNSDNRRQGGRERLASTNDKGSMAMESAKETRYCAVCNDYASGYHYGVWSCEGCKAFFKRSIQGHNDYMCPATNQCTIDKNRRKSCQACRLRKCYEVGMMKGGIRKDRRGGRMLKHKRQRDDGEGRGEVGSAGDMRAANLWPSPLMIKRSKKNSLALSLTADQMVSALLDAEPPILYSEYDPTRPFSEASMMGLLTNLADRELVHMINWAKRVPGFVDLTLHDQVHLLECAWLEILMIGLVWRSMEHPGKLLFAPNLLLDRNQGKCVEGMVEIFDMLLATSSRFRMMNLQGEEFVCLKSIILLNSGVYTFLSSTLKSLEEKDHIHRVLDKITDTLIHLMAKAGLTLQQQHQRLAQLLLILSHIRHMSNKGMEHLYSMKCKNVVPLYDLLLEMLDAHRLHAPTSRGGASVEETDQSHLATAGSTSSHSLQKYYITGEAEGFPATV

[8] = target: Estrogen receptor (Homo sapiens) (UniProt P03372); test: qHTS assay to identify small molecule agonists of the estrogen receptor alpha (ER-alpha) signaling pathway using the BG1 cell line (AID 743079); note: nearly all actives have a fitted effect of over 20% in size; note: potency is the fitted concentration of half-maximal effect
[9] = target: Estrogen receptor (Homo sapiens) (UniProt P03372); test: qHTS assay to identify small molecule antagonists of the estrogen receptor alpha (ER-alpha) signaling pathway (AID 743069; active = well fitted curve in the direction sought with a large enough effect in the signal ratio in the repeat runs, not every such curve was filed as active; inconclusive = weak or mixed curves, or effect the other way; inactive = no such curve, though single readings can be large or run the other way; the % refers to the signal ratio; note: potency is the fitted concentration of half-maximal effect)
In short: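 Compound effects are measured against 17beta-estradiol stimulation in HEK293 cells with a UAS-controlled beta-lactamase reporter for ER-alpha. Exposure lasts 18 hr at 37C; LiveBLAzer B/G FRET substrate follows for 2 hr at room temperature.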

[10] = qHTS assay to identify small molecule antagonists of the thyroid receptor (TR) signaling pathway - cell viability counter screen (AID 743064); note: nearly all actives have a fitted effect of over 50% in size
In short: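 Viability of T3-stimulated (1 nM final) GH3.TRE-Luc cells is measured by CellTiter-Fluor fluorescence after 23.5 h compound exposure at 37 °C plus 30 min reagent incubation.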

Compound | Potency [1] | Potency [2] | Potency [3] | Potency [4] | Potency [5] | Potency [6] | Potency [7] | Potency [8] | Potency [9] | Potency [10]
NS(=O)(=O)O | inactive | inactive | inactive | inactive | inactive |  |  |  |  | 
C/C=C/C=C/C(=O)O | inactive | inactive | inactive | inactive | inactive |  |  |  |  | 
Nc1c(N=Nc2ccc(-c3ccc(N=Nc4cc(S(=O)(=O)O)c5ccccc5c4N)cc3)cc2)cc(S(=O)(=O)O)c2ccccc12 | 10.6 µM (active) and 30.6 µM (active) | inactive | inactive | 13.3 µM (active) and 24.3 µM (active) |  |  |  |  |  | 
CN1CCC[C@H]1c1cccnc1 | inactive | inactive | inactive | inactive | inactive | inactive |  |  |  | 
O=C1OC2(c3ccccc31)c1cc(Br)c(O)c(Br)c1Oc1c2cc(Br)c(O)c1Br | inactive | inactive | inactive | 11.9 µM (active) and 3.91 µM (active) and 8.88 µM (active) | inactive | inactive | inactive | inactive |  | 
NC(CO)(CO)CO | inactive | inactive and 9.69 µM (active) | inactive | inactive | inactive | inactive | inactive | inactive | inactive | 
O=C(Nc1ncc([N+](=O)[O-])s1)c1cccs1 | 21.1 µM (active) | inactive |  |  | inactive |  | inactive |  | inactive | 
COc1ccc2c(c1)c(CC(=O)O)c(C)n2C(=O)c1ccc(Cl)cc1 | inactive | inactive | inactive | inactive | inactive | inactive | inactive | inactive | inactive | 
O=S1(=O)OC(c2ccc(O)cc2)(c2ccc(O)cc2)c2ccccc21 | inactive | inactive | inactive | 13.3 µM (active) and 27.3 µM (active) and 17.2 µM (active) | inactive | inactive | inactive | 15 µM (active) and inactive | inactive | 
CC/C(=C(\c1ccccc1)c1ccc(OCCN(C)C)cc1)c1ccccc1 | 8.63 µM (active) [middle of 5 runs] | inactive | 48.9 µM (active) and 49.4 µM (active) and 49 µM (active) | inactive |  |  |  |  |  | 
CCN(CC)C(=O)c1cccc(C)c1 | inactive | inactive | inactive | inactive | inactive | inactive | 21.3 µM [inconclusive] (active) and inactive | 2.66 µM (active) and inactive | inactive | 
CS(=O)(=O)OCCCCOS(C)(=O)=O |  |  | inactive | inactive | inactive | inactive | inactive | 11.9 µM (active) and inactive | inactive | inactive
COc1ccc(C(Cl)=C(c2ccc(OC)cc2)c2ccc(OC)cc2)cc1 | 11.9 µM (active) and 6.08 µM (active) and 7.7 µM (active) | inactive | inactive | inactive | 8.59 µM (active) and 12.2 µM (active) | 18.8 µM (active) and 12.1 µM (active) and 9.69 µM (active) | inactive | inactive | 1.51 µM [inconclusive] (active) and 1.54 µM [inconclusive] (active) and 1.23 µM [inconclusive] (active) | 
O=c1[nH]cnc2c1ncn2[C@H]1CC[C@@H](CO)O1 | inactive | inactive and 1.31 µM (active) | inactive | inactive | inactive | inactive | inactive | inactive | inactive | 
Cc1ncc([N+](=O)[O-])n1CCO | inactive | inactive | inactive | inactive | inactive | inactive | inactive | inactive | inactive | 
O=C1O[C@H]([C@@H](O)CO)C(O)=C1O |  | inactive and 34.3 µM (active) | inactive | inactive | inactive |  |  |  |  | inactive
CCOC(N)=O | inactive | inactive | inactive | inactive | inactive | inactive | inactive | inactive | inactive | 
O=C1NS(=O)(=O)c2ccccc21 |  |  | inactive | inactive | inactive |  |  |  |  | inactive
CC12CCC(CC1)C(C)(C)O2 | inactive | inactive | inactive | inactive | inactive | inactive | inactive | inactive | inactive | 
O=CC(=O)c1ccccc1 |  |  | inactive | inactive | inactive | inactive | inactive | inactive | inactive | inactive
